NIH3T3 tox – NIH 3T3 cell cytotoxicity | Potency, µM (top dose mostly 96.7 µM), most hits filed as inhibitors | AID 1345082 | 94,000 compounds, 4.3% hits | NIH 3T3 viability, CellTiter-Glo ATP luminescence, 48-72 h; also: nearly all actives have a fitted effect of over 55% in size
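Luminescent ATP readout (CellTiter-Glo, 10 min RT) after 48 or 72 hr compound exposure of NIH 3T3 cells seeded at 400 cells/well in 1536-well format; quantitative HTS.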
hNpr1 antagonist – human Npr1 receptor antagonism. P16066. HEK293 hNpr1 GloSensor cGMP, ANP-stimulated luminescence. Potency, µM (series often up to 46.3 µM), hits mostly inhibitors. 76,000 compounds, 1.6% hits; calls by dose curve; also: nearly all actives have a fitted effect of over 60% in size
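Compound pre-incubated 30 min at room temperature on GloSensor-loaded HEK293 cells stably carrying hNpr1 and the pGS-40F cGMP biosensor. Stimulation uses hNppA at 0.1 nM final; luminescence is taken at baseline and 20 min post-agonist.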
HEK293 tox – cytotoxic compounds in HEK 293 cells | Potency, µM (highest dose often 115 µM), actives largely listed as inhibitors | HEK 293 viability, ATP luminescence (CellTiter-Glo), 48-72 h | AID 1345083 | 94,000 compounds, 6.6% hits; also: nearly all actives have a fitted effect of over 60% in size
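250 HEK 293 cells/well; compound by pintool; incubated 48 or 72 hr at 37 degree Celsius; CellTiter-Glo added, 10 min RT, luminescence imaged.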
Luciferase inh – Photinus pyralis luciferase inhibition | P08659 | AID 1347043 | purified P. pyralis luciferase, luminescence, biochemical | 76,000 compounds, 2.5% hits | Potency, µM (doses to about 115 µM), hits mostly inhibitors; also: nearly all actives have a fitted effect of over 65% in size
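FLuc 10nM, D-luciferin 10uM, ATP 10uM, Mg acetate 10mM, Tris acetate pH 7.5, Tween/BSA; cpd qHTS; enzyme added last; CCD luminescence.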
GPT2 inhibitor – GPT2 alanine aminotransferase inhibition; Recombinant GPT2, coupled pyruvate oxidase/HRP Amplex Red fluorescence; Potency, µM (highest dose often 57.7 µM), usual class: inhibitors; AID 1671188; 100,000 compounds, 0.25% hits; Q8TD30; also: nearly all actives have a fitted effect of over 60% in size
Target sequence (Q8TD30 whole entry, looked up): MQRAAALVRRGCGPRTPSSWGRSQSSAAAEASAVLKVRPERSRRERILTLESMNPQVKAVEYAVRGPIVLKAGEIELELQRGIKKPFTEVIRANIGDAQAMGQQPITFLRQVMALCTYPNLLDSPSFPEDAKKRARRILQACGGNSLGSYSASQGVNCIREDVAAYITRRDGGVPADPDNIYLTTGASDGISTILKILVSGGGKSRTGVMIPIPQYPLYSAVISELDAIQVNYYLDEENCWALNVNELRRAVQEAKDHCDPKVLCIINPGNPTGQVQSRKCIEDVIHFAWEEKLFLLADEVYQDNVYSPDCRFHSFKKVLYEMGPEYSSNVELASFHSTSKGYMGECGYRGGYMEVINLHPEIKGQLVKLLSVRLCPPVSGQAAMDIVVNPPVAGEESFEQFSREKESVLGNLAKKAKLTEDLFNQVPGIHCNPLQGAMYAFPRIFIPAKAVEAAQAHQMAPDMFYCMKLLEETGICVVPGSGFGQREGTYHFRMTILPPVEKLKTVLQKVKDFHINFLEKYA
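Recombinant GPT2 (10ng/uL) with 250uM a-KG and 2mM L-alanine, 30 min at room temperature, in HEPES pH 7.5 buffer. Pyruvate detected by pyruvate oxidase/HRP/Amplex Red fluorescence after 30 min in the dark; AOA (50uM) as positive control.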
Numbers stand for hits; 0 = inactive; ? = inconclusive; - = not tested or not shown; ! = a repeat was not active; [ ] = another dose, or the depositor's remark. In the library only some 10% were active in any assay of this set; here they are far more common. Unless noted, calls follow the shape of the dose curve; as a rule, active = well fitted curve in the direction sought with a large enough effect; inconclusive = small, poorly fitted or top-dose-only effect, or another doubt; inactive = no such curve, though single readings can be large; an effect the other way counts as inactive or inconclusive.

SMILES	NIH3T3 tox	hNpr1 antagonist	HEK293 tox	Luciferase inh	GPT2 inhibitor
Cc1nn(-c2ccccc2)c2c1C(C)N(C1CCN(C(=O)c3ccc(Cl)nc3)CC1)C2=O (centres undefined)	35.5µM	-	?	-	-
CCOC(=O)C1CCCN(C(=O)C2CCc3nnc(CNC(=O)NC(C)(C)C)n32)C1 (centres undefined)	0	-	0	-	0
COc1ccccc1-c1cccc(CN2CCC(N[S+](=O)([O-])c3ccc(C)cc3)CC2)c1	?	-	35µM	-	0
COc1ccc(CNC(=O)C2CCCN2Cc2ccc(-c3cncnc3)cc2)cc1 (centres undefined)	0	-	?	-	0
Cc1ccc(-c2cc(N3CCC(CNC(=O)c4n[nH]c5c4CCCC5)CC3)n[nH]2)cc1	28µM	?	?	?	?
O=C(N[C@H]1CCN2C(=O)c3cc(-c4cccc(C(F)(F)F)c4)ccc3NC(=O)[C@H]12)c1cnccn1	79µM	0	45µM	0	0
O=c1cc(-c2cccnc2)oc2c(NCCc3ccccn3)nccc12	35.5µM	0	?	?	0
O=C1NC2(CN(Cc3ccccc3C(F)(F)F)C2)Oc2ccccc21	?	0	40µM	0	0
Cc1noc(-c2ccc(OC3CN(C(=O)NCc4ccccc4)C3)cc2)n1	?	?	?	0	0
O=C(Cc1cccc(C(F)(F)F)c1)N1CCCc2ncc(C(=O)N3CCCC[C@@H]3Cc3ccccc3)cc21	?	0	79µM	0	0
Cc1ccc(-c2ccccc2CN2CCN(C(=O)c3cccc(Cl)c3)CC2)cc1Cl	?	-	?	-	0
C=CCn1cc2c3c(cccc31)[C@H](CC(C)C)N[C@H](C(=O)NC1CCC1)C2	?	0	63.1µM	0	0
CN1CCC(C(=O)N2Cc3ccccc3CC3(CCCCN3CC3CCNC3)C2)CC1 (centres undefined)	0	-	0	-	0
COc1cccc(NC(=O)N2CCCC(Cn3c(C)nc4cccnc43)C2)c1 (centres undefined)	0	0	0	0	0
Cc1cccc(-c2cccc(CN3CCC(NC(=O)C4CCCC4)CC3)c2)c1	0	-	0	-	0
CC1=C[C@@H](CNC(=O)C(C)(C)C)[C@H](C(C)C)C[C@H]1Cc1nnc(-c2ccccc2F)o1	?	0	32µM	0	0
COc1ccccc1-c1nc2cnccn2c1NCCC(=O)N1CCc2ccccc21	?	0	20µM	0	0
CCCCOc1ccc(S(=O)(=O)n2c(C)nc3ccccc32)cc1	-	-	-	-	0
CC(C)CNC(=O)c1ccc2nnc(C3CCCC3)n2c1	0	-	0	-	0
COCCn1c(=O)c(C(=O)N2CCN(C(=O)c3ccc(C(F)(F)F)cc3)CC2)nc2cccnc21	0	-	0	-	0
CCn1ncc(CN2CCCCCCNC(=O)[C@@H]3CCC[C@@H]32)c1C	?	0	?	0	?
Cc1noc(-c2nc(-c3ccc4c(c3)OCO4)no2)n1	0	0	0	?	0
Cc1cc(C)cc(NC(=O)c2cc3n(n2)CC(c2ccc4c(c2)OCO4)OC3)c1 (centres undefined)	?	0	89µM	0	0
Cc1cccc2c1nc1n2[C@@H](CNCc2nc3ccccc3n2C)COC1	100µM	?	?	0	0
COc1ncccc1-c1nc(-c2c(C)noc2C)cc2cc(C(C)C)oc12	?	0	89µM	0	0
SMILES	NIH3T3 tox	hNpr1 antagonist	HEK293 tox	Luciferase inh	GPT2 inhibitor
COC(=O)[C@@H]1Cc2c([nH]c3ccccc23)[C@H]2C[C@@H](NCc3cccnc3)C[C@@H](c3ccc(C(F)(F)F)cc3)N21	28µM	0	?	0	0
O=C(NC1CCN(Cc2cccc(-c3cccs3)c2)CC1)C1CCCC1	0	-	0	-	0
CCN1c2cc(C(=O)Nc3cccc(C)c3)ccc2C(=O)N2CCCC21 (centres undefined)	?	0	?	0	0
Cc1ccc(S(=O)(=O)N2CC(C(=O)NCc3ccncc3)C3(CCOCC3)C2)c(C)c1 (centres undefined)	0	0	0	0	0
O=C(C1CN(C2CCCCC2)C(=O)N1)N1CCC(Cc2ccccc2)CC1 (centres undefined)	?	-	?	-	0
CN(C)c1ccc(CN2CCn3c(nn(-c4ccc(Cl)cc4)c3=O)C2)cc1	0	-	?	-	0
O=C(Nc1ccc(F)cc1)C1CN(c2ccnc3ccnn23)C1	?	-	?	-	0
O=C1CC2(CCN(C(=O)C3CCCN(C(=O)Nc4ccc(Cl)cc4)C3)CC2)Oc2ccccc2N1 (centres undefined)	?	-	22µM	-	0
CN(C)Cc1cc(C[C@@H]2C[C@H](N(Cc3ccco3)Cc3ccco3)C2(C)C)no1	79.4µM	0	70.8µM	0	0
O=C(N[C@@H]1CN(C(=O)CCc2c[nH]c3ccccc23)C[C@H]1CO)c1ccccc1	0	-	0	-	0
Clc1ccc(CN2CCC[C@H]2c2nc(-c3ccc(N4CCOCC4)nc3)no2)cc1	?	?	63µM	?	0
COCc1nc(-c2ccc(OC3CCN(C(=O)Cc4c[nH]c5ccccc45)C3)cc2)no1 (centres undefined)	?	?	35.5µM	0	0
O=C(NCC1CC1)c1noc(-c2ccccc2F)n1	0	0	0	40µM	?
COc1ccccc1S(=O)(=O)Nc1ccc2c(c1)CN(C)C(=O)N2	-	-	-	-	0
CNC(=O)c1cc(C)nc2onc(C3CCCN3C(=O)c3ccc(F)cc3)c12 (centres undefined)	0	-	0	-	-
COc1ccc(C(=O)N2CCCC3(C2)NC(=O)N(Cc2ccc(C)cc2)C3=O)cc1 (centres undefined)	0	0	0	0	0
C#CCNC(=O)[C@@H]1Cc2cn(Cc3ccncc3)c3cccc(c23)[C@H](CC(C)C)N1	89µM	0	45µM	0	?
Cc1nn(-c2ccccc2)c2c1C(C(C)C)N(C1CCN(C(=O)N(C)C)CC1)C2=O (centres undefined)	?	-	45µM	-	-
O=c1cc(-c2cccnc2)oc2c(-c3ccccc3Oc3ccccc3)nccc12	?	0	100µM	0	0
Cc1ccc(C(=O)N2CCC3(CC2)NCCc2c3[nH]c3ccccc23)s1	?	0	?	0	0
COc1ccccc1-c1[nH]nc2ncc(-c3ccccc3)nc12	-	-	-	-	0
COc1ccc(-c2noc([C@@H]3C[C@@H](O)CN3Cc3ccc(S(C)(=O)=O)cc3)n2)cc1	0	0	0	0	0
COCCN1CCOc2nc(-c3cccc(OC)c3F)ncc2C1=O	?	0	0	0	0
N#Cc1cccc(CN2CC[C@@H]3OCC(=O)N(Cc4ccccc4)[C@H]3CC2)c1	?	0	100µM	0	0
COC(=O)c1ccc2nc(CO[C@H]3CN(Cc4cn(C)c5ccccc45)C[C@H]3F)[nH]c2c1	?	0	?	0	0

Source: PubChem (National Center for Advancing Translational Sciences (NCATS))
